Laboratory results published in the supplement of paper PMC10849652.
About 8,800 targets were measured; listed, in parts, are those with a hit and a random draw of the rest. About 0.5% of all pairs of compound and target were hits.

Compound: C[C@H](C1=CC=C(C=C1)C(=O)NC2=C3C=CNC3=NC=C2)N
Experiment: log2 fold change, soluble protein after heating vs DMSO (PISA); higher = thermal stabilisation; K562 lysate, 10 uM; active = over 0.2 and 3.5 SD of the protein, either way, in both replicates (recomputed)
In short: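 A 30 min treatment with 10 μM compound was applied to crude K562 extract at 1 mg/mL protein in PBS pH 7.4 with 1 mM MgCl2. Heating for 3 min spanned 48°C-58°C, after which aliquots were pooled, adjusted to 0.5% NP-40 at 4°C and spun at 21,000xg for 90 min. TMTpro 16plex LC-MS/MS of the supernatant, with channel sums equalised, gave values recorded as log-two fold change in thermal stability against solvent controls, from duplicates.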

UniProt Q00765, sequence (Q00765 whole entry, looked up): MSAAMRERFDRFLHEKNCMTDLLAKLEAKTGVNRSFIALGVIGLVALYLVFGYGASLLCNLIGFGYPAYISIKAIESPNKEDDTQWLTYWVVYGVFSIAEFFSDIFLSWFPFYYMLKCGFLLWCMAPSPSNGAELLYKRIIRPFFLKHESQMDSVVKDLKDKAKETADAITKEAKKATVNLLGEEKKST
UniProt Q16576, sequence (Q16576 whole entry, looked up): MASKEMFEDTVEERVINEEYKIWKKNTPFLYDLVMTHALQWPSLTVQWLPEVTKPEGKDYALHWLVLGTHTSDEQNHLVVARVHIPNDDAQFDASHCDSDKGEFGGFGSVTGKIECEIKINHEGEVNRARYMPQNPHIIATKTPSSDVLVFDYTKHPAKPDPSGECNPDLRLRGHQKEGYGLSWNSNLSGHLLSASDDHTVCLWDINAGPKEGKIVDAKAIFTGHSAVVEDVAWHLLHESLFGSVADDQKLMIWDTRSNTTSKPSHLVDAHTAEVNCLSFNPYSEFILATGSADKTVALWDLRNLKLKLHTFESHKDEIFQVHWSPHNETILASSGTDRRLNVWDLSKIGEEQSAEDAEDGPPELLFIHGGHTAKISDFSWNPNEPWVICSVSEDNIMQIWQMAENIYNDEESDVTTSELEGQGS
UniProt P28702, sequence (P28702 whole entry, looked up): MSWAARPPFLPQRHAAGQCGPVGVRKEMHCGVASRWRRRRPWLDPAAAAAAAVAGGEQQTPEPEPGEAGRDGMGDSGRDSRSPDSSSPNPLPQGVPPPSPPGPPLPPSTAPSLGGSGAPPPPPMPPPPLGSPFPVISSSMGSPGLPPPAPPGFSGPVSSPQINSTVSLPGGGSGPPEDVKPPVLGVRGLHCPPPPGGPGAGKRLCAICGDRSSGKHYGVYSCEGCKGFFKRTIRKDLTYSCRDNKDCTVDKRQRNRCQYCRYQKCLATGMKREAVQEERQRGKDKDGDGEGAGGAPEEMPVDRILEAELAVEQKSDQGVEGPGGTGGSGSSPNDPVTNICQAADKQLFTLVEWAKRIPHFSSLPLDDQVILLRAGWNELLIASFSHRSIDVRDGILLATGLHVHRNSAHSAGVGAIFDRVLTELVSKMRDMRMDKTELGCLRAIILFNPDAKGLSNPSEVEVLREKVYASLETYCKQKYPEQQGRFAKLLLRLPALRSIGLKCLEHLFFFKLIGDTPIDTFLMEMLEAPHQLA
UniProt O94762, sequence (O94762 whole entry, looked up): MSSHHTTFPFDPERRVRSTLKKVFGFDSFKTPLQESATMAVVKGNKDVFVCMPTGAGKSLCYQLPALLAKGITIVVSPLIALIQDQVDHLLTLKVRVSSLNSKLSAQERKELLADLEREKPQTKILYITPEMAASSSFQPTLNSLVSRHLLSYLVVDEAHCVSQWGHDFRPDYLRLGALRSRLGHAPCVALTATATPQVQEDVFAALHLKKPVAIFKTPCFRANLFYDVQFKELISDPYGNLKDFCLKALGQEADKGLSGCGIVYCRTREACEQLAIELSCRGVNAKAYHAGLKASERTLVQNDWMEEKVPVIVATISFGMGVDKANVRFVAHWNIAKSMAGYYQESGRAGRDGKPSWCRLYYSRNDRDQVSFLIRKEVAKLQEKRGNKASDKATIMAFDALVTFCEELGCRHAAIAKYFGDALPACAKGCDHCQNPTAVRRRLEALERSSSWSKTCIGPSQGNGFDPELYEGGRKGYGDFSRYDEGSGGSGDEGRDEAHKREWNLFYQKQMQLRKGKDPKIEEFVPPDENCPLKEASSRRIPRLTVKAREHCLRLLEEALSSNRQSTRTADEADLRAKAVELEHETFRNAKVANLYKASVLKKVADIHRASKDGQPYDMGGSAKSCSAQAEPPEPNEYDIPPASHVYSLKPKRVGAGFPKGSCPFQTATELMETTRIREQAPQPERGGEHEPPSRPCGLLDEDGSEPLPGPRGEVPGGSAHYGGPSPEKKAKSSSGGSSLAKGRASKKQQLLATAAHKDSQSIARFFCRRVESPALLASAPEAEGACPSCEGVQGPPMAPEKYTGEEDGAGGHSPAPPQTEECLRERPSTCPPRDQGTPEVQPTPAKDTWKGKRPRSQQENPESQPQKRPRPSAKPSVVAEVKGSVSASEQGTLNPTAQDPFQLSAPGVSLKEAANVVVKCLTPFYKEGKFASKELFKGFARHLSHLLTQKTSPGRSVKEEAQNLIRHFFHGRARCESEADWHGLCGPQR
UniProt Q9GZR2, sequence (Q9GZR2 whole entry, looked up): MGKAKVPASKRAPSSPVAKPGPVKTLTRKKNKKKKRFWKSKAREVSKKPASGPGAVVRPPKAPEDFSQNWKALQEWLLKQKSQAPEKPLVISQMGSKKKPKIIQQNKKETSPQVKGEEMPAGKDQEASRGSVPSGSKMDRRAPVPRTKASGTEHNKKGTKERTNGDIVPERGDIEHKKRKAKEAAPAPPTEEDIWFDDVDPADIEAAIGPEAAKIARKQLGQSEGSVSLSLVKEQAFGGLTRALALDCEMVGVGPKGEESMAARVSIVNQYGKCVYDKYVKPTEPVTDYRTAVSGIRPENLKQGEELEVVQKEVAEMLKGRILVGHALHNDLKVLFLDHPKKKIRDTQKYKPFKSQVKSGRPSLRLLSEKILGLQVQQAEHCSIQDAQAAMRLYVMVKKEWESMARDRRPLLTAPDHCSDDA
UniProt Q8NBX0, sequence (Q8NBX0 whole entry, looked up): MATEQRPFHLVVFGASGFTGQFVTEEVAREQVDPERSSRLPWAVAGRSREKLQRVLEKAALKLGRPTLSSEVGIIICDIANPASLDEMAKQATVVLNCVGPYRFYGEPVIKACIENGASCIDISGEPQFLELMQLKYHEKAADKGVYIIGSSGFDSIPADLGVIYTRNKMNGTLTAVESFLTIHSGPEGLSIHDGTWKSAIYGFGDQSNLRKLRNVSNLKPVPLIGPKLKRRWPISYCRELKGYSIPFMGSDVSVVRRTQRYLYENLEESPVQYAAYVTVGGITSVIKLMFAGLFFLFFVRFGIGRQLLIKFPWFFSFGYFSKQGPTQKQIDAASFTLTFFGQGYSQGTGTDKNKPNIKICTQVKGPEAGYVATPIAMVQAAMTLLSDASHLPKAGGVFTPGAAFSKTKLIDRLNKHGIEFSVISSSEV
UniProt Q8N122, sequence (Q8N122 whole entry, looked up): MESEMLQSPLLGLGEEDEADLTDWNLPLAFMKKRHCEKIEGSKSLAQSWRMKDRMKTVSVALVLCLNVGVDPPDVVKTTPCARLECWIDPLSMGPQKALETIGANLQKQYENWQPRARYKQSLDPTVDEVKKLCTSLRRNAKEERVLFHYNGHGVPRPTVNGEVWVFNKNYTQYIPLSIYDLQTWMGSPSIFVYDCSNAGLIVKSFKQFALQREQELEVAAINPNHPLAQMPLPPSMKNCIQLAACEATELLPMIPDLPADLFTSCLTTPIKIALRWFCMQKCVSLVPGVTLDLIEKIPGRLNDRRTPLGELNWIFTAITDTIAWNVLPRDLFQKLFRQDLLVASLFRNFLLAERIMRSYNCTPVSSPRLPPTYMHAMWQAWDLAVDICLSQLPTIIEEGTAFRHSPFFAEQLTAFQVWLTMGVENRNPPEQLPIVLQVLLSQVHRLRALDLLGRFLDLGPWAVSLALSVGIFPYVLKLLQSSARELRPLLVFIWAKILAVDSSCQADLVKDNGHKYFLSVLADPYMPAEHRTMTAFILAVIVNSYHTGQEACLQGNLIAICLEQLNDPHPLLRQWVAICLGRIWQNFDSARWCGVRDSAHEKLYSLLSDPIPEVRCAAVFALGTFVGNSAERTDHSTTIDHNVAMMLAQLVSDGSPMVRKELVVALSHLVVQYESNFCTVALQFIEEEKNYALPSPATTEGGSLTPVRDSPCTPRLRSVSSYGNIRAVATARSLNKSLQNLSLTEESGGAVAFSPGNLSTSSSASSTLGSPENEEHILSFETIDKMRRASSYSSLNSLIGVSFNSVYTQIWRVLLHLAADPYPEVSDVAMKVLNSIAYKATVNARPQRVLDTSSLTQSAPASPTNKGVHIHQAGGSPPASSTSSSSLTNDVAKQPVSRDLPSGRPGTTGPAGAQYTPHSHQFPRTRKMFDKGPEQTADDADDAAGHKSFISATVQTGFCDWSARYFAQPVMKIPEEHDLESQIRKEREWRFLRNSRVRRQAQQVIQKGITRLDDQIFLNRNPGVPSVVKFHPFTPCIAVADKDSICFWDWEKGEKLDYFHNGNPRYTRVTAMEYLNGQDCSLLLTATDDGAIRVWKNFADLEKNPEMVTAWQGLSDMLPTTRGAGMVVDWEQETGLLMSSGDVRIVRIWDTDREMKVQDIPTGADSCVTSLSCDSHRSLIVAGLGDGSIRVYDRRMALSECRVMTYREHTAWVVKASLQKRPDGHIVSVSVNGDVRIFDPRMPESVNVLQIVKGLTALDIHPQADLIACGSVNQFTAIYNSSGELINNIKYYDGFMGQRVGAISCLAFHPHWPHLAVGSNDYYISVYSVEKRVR
UniProt Q6UVJ0, sequence (Q6UVJ0 whole entry, looked up): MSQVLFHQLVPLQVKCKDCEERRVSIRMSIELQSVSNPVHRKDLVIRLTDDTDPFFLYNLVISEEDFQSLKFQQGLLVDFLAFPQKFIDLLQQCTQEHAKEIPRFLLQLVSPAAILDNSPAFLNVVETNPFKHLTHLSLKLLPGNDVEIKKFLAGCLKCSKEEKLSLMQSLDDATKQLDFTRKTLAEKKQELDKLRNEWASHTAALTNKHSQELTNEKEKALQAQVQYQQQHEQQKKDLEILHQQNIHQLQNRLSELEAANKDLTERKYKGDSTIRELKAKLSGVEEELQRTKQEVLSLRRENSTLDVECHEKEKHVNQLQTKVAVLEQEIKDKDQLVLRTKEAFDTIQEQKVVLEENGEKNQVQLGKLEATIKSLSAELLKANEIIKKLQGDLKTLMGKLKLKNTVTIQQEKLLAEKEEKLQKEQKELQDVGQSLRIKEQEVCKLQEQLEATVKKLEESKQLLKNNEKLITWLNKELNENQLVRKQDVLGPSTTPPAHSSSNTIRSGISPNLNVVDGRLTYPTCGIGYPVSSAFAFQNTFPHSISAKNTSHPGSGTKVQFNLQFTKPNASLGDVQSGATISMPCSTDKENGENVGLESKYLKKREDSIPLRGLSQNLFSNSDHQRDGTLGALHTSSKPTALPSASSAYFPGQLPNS

log2 fold change, inactive:
RDH10 (UniProt Q8IZV5) -0.039
RPTOR (UniProt Q8N122) -0.044
SASS6 (UniProt Q6UVJ0) 0.099
RBBP7 isoform 2 (UniProt Q16576) -0.213
RAB21 (UniProt Q9UL25) 0.208
RBSN (UniProt Q9H1K0) -0.032
RECQL5 (UniProt O94762) 0.084
SAP30 (UniProt O75446) 0.042
R3HCC1 (UniProt Q9Y3T6) -0.034
RPL31 (UniProt P62899) -0.006
S100A11 (UniProt P31949) 0.097
RFC2 (UniProt P35250) -0.025
RXRB isoform 3 (UniProt P28702) 0.046
RIC1 (UniProt Q4ADV7) -0.032
REEP5 (UniProt Q00765) -0.11
RAP1GAP isoform 4 (UniProt P47736) 0.044
RIOK2 (UniProt Q9BVS4) -0.028
RNF17 (UniProt Q9BXT8) 0.08
SCCPDH (UniProt Q8NBX0) -0.179

log2 fold change, active:
RPL27 (UniProt P61353) 0.411
RAPGEF2, A0A2R8YGD3 -0.431
QTRT2 isoform 4 (UniProt Q9H974) -0.297
REXO4 (UniProt Q9GZR2) 0.349
